The record followed here is PubChem BioAssay.

Test [1] in a line: SK-BR-3 cell growth inhibitors, pilot screen, 24 h, human (AID 572).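 Note: compound exposure lasted between 18 and 24 h rather than exactly 24 h; 100% = carrier-treated control wells.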 The settings on record: SK-BR-3 viability, CellTiter-Glo luminescence, at 10 µM, stronger effect = lower value. On the technique in general: Cellular ATP, detected with luciferase, serves as a proxy for viable cell number.
Test [2] can be described thus: HUVEC growth inhibition – cell-based, human, primary screen (AID 575;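 active = viability at or below 30% in both replicate assays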;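 note: 100% = median of untreated cell wells with 0.1% DMSO on each plate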). The settings on record: HUVEC proliferation, CellTiter-Glo luminescence, 72 h; at 10 µM; stronger effect = lower value.
The nature of test [3]: growth inhibitors of H69AR lung tumor, primary screen, human, duplicate replicates (AID 580;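 active = viability at or under a set limit in both replicates, limit being median viability minus 3 SD, cut at about 48% in these data, passing the limit was not always enough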;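 note: 100% = mean luminescence of untreated wells and 0% = no signal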). The settings on record: H69AR lung tumor cells viability, ATP luminescence, 72 h; at 10 µM; stronger effect = lower value.
Test [4] is described as follows: reversal of MRP1-mediated doxorubicin resistance, pilot screen, H69AR cells, doxorubicin co-treatment (AID 601;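 active = viability loss from added drug above about 55%, and viability with drug at most 40%, in both replicates, limit read from the data, passing the limit was not always enough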). To be noted: CellTiter-Glo, 72 h, at 10 µM; for differential viability (reversal): stronger effect = higher value.
Test [5] in a line: 384-well plate pilot, post-Golgi transport modulator project, inhibition of yeast transport mutant growth (AID 636; in the data active = inhibition above about 31%). To be noted: absorbance 615 nm, about 18 h, stronger effect = higher value.
The nature of test [6]: growth suppression of yeast trafficking mutant, preliminary HTS, modulators of trafficking downstream of Golgi apparatus project, 1536-format plate, OD 615 nm (AID 637; in the data active = inhibition above about 30%). The settings on record: yeast transport mutant growth, absorbance 615 nm, 18 h; stronger effect = higher value.
A short description of test [7]: OD615 S. cerevisiae growth inhibition, permissive medium, pilot counter-assay, permissive growth control for S. cerevisiae lifespan shortening project (AID 705;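 active = growth inhibition above 25% in both replicates, a cutoff set 3 SD above the mean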). To be noted: OD615, 24 h, at 10 µM, stronger effect = higher value.
Test [8] is described as follows: Restrictive medium S. cerevisiae growth inhibition, OD615, pilot screen of yeast lifespan reduction project, restrictive growth control (AID 706;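 active = growth inhibition above a set limit, 3 SD over mean compound inhibition, in both replicates, cut at about 43% in these data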;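 note: modified DeaD lifespan yeast strain shifted to restrictive glucose medium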). To be noted: OD615, 48 h, at 10 µM, stronger effect = higher value.
Test [9] can be described thus: viability gain of MRP-1-high H69AR cells under doxorubicin, pilot screen, MRP-1 activator project, CellTiter-Glo, duplicate (AID 807;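 active = viability increase at or above a cutoff of the median across tested compounds plus 3 SD, cut at about 8.5% in these data, passing the limit was not always enough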;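 note: compound pretreatment 18-22 h then 72 h combined with doxorubicin; 0% = doxorubicin alone and 100% = vehicle without doxorubicin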). To be noted: H69AR viability with doxorubicin, CellTiter-Glo luminescence; at 10 µM; stronger effect = higher value.
Test [10] is described as follows: growth suppression of beta-catenin knockout HCT116, pilot screen, human colon tumor cells (AID 823;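 active = cell viability at or below a set limit in both duplicate runs, the limit being the all-compound median minus 4 SD, cut at about 23% in these data, passing the limit was not always enough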;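 note: 0% = wells killed by 20 µM Hyamine and 100% = untreated DMSO cell wells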). The settings on record: CellTiter-Glo, 60 h, at 10 µM, stronger effect = lower value.
The nature of test [11]: growth suppression of PTEN-deleted HCT116, pilot screen, cell-based, HCT116 clonal line, CellTiter-Glo (AID 824;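 active = viability at or below 27.92% in each of two runs, the all-compound median minus 4 SD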;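 note: 0% = 20 µM Hyamine control and 100% = vehicle cell control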). The settings on record: 60 h, at 10 µM, stronger effect = lower value.
Test [12] is described as follows: inhibitors of the yeast RAM network, pilot screen, dse1pr::URA3 reporter, 5-FOA selection (AID 869;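 active = inhibition over a set limit, the all-compound mean plus 3 SD, in both replicate runs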;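 note: 0% = DMSO wells with no growth and 100% = 10 µM 1-NA-PP1 with full growth; RAM network block rescues cells from 5-FOA so hits raise OD615 growth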). The settings on record: S. cerevisiae dse1pr::URA3 5-FOA growth, OD615, 2 d; at 10 µM; stronger effect = higher value; strain carries analog-sensitive mutant Cbk1 kinase.
The nature of test [13]: RAM signaling pathway blockade in yeast – S. cerevisiae, Pdr1DBD-CYC8 efflux-inhibited sensitized strain, primary screen (AID 1298;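 active = RAM network inhibition above 8.4% in each of two replicates, 3 SD over the compound average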;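 note: 0% = DMSO untreated cells without growth and 100% = 10 µM 1-NA-PP1 full growth; higher means more yeast growth rescued from 5-FOA killing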). To be noted: S. cerevisiae cbk1-as DSE1-URA3 strain, 5-FOA growth OD615, 2 d; at 50 µM; stronger effect = higher value.
Setting [14] is: H69AR cells + 2 uM doxorubicin, measured here: viability with 2 uM doxorubicin, stronger effect = lower value.
[15] abbreviates: H69AR cells, compound alone cytotoxicity.

Molecules are shown by their SMILES. Records with an inconclusive call do not appear. Calls of active or inactive are those of the source.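 Rule for the calls, unless noted: active = viability at or below 10% of carrier control in both of two separate runs; inconclusive = viability at or below 10% in only one of the two runs; inactive = the rest.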

With `O=C(c1ccc2snnc2c1)N1CCOCC1`, the viability is 101% (inactive) in test [1]; 90.2% (inactive) in [2]; 102% (inactive) in test [3]; 88.9% in [4] (setting [14]); 102% in test [4] (setting [15]); 102% (inactive) in test [10]. In test [11], the viability was 99.4% (inactive). Moreover, in test [4] (H69AR cells + 2 uM doxorubicin), the differential viability (reversal) was 12.8% (inactive). The inhibition in [5] is -1.73% (inactive); in test [6] it was -0.55% (inactive); in test [12], 1.69% (inactive). Besides, the growth inhibition is 0.235% (inactive) in test [7] and -15.9% (inactive) in test [8]. Besides, the viability increase in test [9] is 0.28% (inactive). Moreover, the RAM network inhibition in test [13] is 1.07% (inactive).
For `COc1ccc(NC(=O)Nc2ccc(N3CCCC3=O)cc2)cc1OC`, the viability was 126% (inactive) in test [1]; 104% (inactive) in test [2]; 104% (inactive) in test [3]; 89.1% in test [4] (setting [14]); 104% in test [4] (setting [15]); 107% (inactive) in test [10]. Moreover, the viability in test [11] is 93.8% (inactive). Also, the differential viability (reversal) in test [4] (H69AR cells + 2 uM doxorubicin) is 15.2% (inactive). Moreover, the inhibition in test [5] is -4.93% (inactive); in [6], -3.64% (inactive); in test [12], 0.135% (inactive). The growth inhibition in [7] was -1.9% (inactive); in test [8] it was 3.45% (inactive). In test [9], the viability increase was -3.97% (inactive). The RAM network inhibition in test [13] is 0.87% (inactive).
`CCc1c(C)n([O-])c2c([n+]1=O)CCC2`: the viability in test [1] is 104% (inactive); in test [2] it was 89.2% (inactive); in [3] it was 103% (inactive); in [4] (setting [14]) it was 97%; in test [4] (setting [15]), 103%; in test [10], 99.4% (inactive). The viability in test [11] was 102% (inactive). Moreover, the differential viability (reversal) in test [4] (H69AR cells + 2 uM doxorubicin) is 5.73% (inactive). In addition, the inhibition is -5.54% (inactive) in [5], -2.62% (inactive) in test [6] and 0.88% (inactive) in test [12]. For the same compound, the growth inhibition was -8.65% (inactive) in test [7] and -5.88% (inactive) in test [8]. The viability increase in test [9] was -0.78% (inactive). In [13], the RAM network inhibition was 3.44% (inactive).
Turning to `CC12CCC(C(=O)N3CCN(C(=O)C45CCC(C)(C(=O)O4)C5(C)C)CC3)(OC1=O)C2(C)C`, the viability is 109% (inactive) in test [1]; 97.5% (inactive) in test [2]; 105% (inactive) in [3]; 84.7% in test [4] (setting [14]); 105% in [4] (setting [15]); 102% (inactive) in [10]. In addition, the viability in test [11] is 94.1% (inactive). In addition, the differential viability (reversal) in test [4] (H69AR cells + 2 uM doxorubicin) is 20.1% (inactive). The values for the inhibition in test [5], in test [6] and in test [12] were -3.47% (inactive), -7.64% (inactive) and 1.42% (inactive), respectively. Further, the figures for the growth inhibition in test [7] and in test [8] were -17% (inactive) and -7.99% (inactive), respectively. Besides, the viability increase in [9] was -0.17% (inactive). The RAM network inhibition in test [13] is 0.26% (inactive).
`Cc1ccc(N2C(=O)c3oc4ccccc4c(=O)c3C2c2cccc(O)c2)nc1` (stereo not given): the viability in test [1] was 102% (inactive); in test [2], 59.1% (inactive); in test [3] it was 91.8% (inactive); in test [4] (setting [14]), 103%; in [4] (setting [15]) it was 91.8%; in [10] it was 73.1% (inactive). In test [11], the viability was 71.7% (inactive). Moreover, in test [4] (H69AR cells + 2 uM doxorubicin), the differential viability (reversal) was -11.7% (inactive). The inhibition is 0.9% (inactive) in test [5], 2.17% (inactive) in test [6] and 3.22% (inactive) in test [12]. Further, the growth inhibition in test [7] was -6.7% (inactive); in [8], -3.53% (inactive). Besides, in test [9], the viability increase was 1.12% (inactive). The RAM network inhibition in test [13] was 7.27% (inactive).
As for `Clc1c(CSc2nc3ccccc3o2)nc2sccn12`, the viability was 116% (inactive) in [1]; 82% (inactive) in test [2]; 92.9% (inactive) in [3]; 79.8% in test [4] (setting [14]); 92.9% in [4] (setting [15]); 77.3% (inactive) in test [10]. Besides, in [11], the viability is 81% (inactive). The differential viability (reversal) in [4] (H69AR cells + 2 uM doxorubicin) is 13.2% (inactive). Besides, the inhibition in test [5] is -1.04% (inactive); in [6], 2.95% (inactive); in [12], -0.115% (inactive). The results for the growth inhibition in test [7] and in [8] were -13.5% (inactive) and -9.04% (inactive), respectively. In addition, the viability increase in test [9] is -6.43% (inactive). For the same compound, the RAM network inhibition in test [13] is -0.26% (inactive).
Turning to `Cc1nonc1NC(=O)c1ccccc1Br`, the viability is 101% (inactive) in test [1]; 95.8% (inactive) in test [2]; 91.8% (inactive) in [3]; 86.8% in test [4] (setting [14]); 91.8% in [4] (setting [15]); 93.7% (inactive) in [10]. Moreover, in test [11], the viability was 101% (inactive). The differential viability (reversal) in test [4] (H69AR cells + 2 uM doxorubicin) was 4.93% (inactive). In addition, the inhibition in [5] is -3.6% (inactive); in test [6] it was -1.64% (inactive); in test [12], 2.3% (inactive). Also, the growth inhibition in test [7] is -16.1% (inactive); in [8], -8.82% (inactive). Further, the viability increase in [9] is 0.21% (inactive). The RAM network inhibition in test [13] is -0.15% (inactive).
For `O=C(O)CC(C(=O)Nc1cccc(C(F)(F)F)c1)C1CCCO1` (stereo not given), the viability in test [1] is 76% (inactive); in test [2] it was 108% (inactive); in test [3], 97.6% (inactive); in [4] (setting [14]), 94.3%; in test [4] (setting [15]), 97.6%; in test [10], 104% (inactive). In addition, the viability in [11] was 100% (inactive). Also, the differential viability (reversal) in [4] (H69AR cells + 2 uM doxorubicin) was 3.26% (inactive). For the same compound, the inhibition in test [5] is -3.33% (inactive); in test [6], -8% (inactive); in test [12], -0.115% (inactive). Besides, the results for the growth inhibition in test [7] and in test [8] were -10.5% (inactive) and -6.54% (inactive), respectively. Further, the viability increase in test [9] was 1.01% (inactive). Moreover, the RAM network inhibition in test [13] was 2.56% (inactive).
In the case of `CCCc1cc(=O)oc2cc(C)cc(OC(=O)c3ccco3)c12`, the viability in [1] was 97% (inactive); in test [2], 62.2% (inactive); in [3], 95.8% (inactive); in [4] (setting [14]), 86.5%; in test [4] (setting [15]), 95.8%; in test [10], 96.7% (inactive). In addition, the viability in [11] is 80.6% (inactive). The differential viability (reversal) in [4] (H69AR cells + 2 uM doxorubicin) was 9.31% (inactive). In addition, the inhibition was -6.93% (inactive) in test [5], -7.82% (inactive) in test [6] and 3.94% (inactive) in [12]. Besides, the growth inhibition in [7] is -7.19% (inactive); in test [8], -12.2% (inactive). Also, in test [9], the viability increase is -1.16% (inactive). Also, the RAM network inhibition in test [13] was 4.75% (inactive).
As for `Cc1ccc(C)n1-c1ccc(N2CCOCC2)cc1`, the viability in test [1] is 104% (inactive); in test [2], 86.4% (inactive); in test [3], 77.9% (inactive); in test [4] (setting [14]), 93.4%; in test [4] (setting [15]), 77.9%; in test [10] it was 8.5% (active). The viability in test [11] is 8.6% (active). Moreover, in test [4] (H69AR cells + 2 uM doxorubicin), the differential viability (reversal) is -15.4% (inactive). In addition, the inhibition is -6.35% (inactive) in test [5], -3.33% (inactive) in test [6] and 3.15% (inactive) in [12]. For the same compound, the growth inhibition in test [7] was -10.4% (inactive); in test [8], -9.78% (inactive). Besides, the viability increase in test [9] is -7.18% (inactive). The RAM network inhibition in test [13] was 7.34% (inactive).
Consider `CC1(C)CC2CC(C)(CN2S(=O)(=O)c2ccc(N)cc2)C1` (stereo not given), for which the viability is 120% (inactive) in test [1]; 99.6% (inactive) in [2]; 89.4% (inactive) in [3]; 80.9% in [4] (setting [14]); 89.4% in test [4] (setting [15]); 88% (inactive) in [10]. Moreover, the viability in test [11] was 87.6% (inactive). Moreover, the differential viability (reversal) in [4] (H69AR cells + 2 uM doxorubicin) was 8.43% (inactive). In addition, the inhibition is -8.93% (inactive) in test [5], -8.36% (inactive) in [6] and 0.505% (inactive) in test [12]. The figures for the growth inhibition in test [7] and in [8] were -0.15% (inactive) and 8.29% (inactive), respectively. Besides, in [9], the viability increase was -2.62% (inactive). In addition, the RAM network inhibition in test [13] is 9.14% (inactive).

The viability is a read-out of living cells in per cent, often relative to untreated cells. The term inhibition denotes the relative decrease from the control value, in per cent.
